SMN2 splice up – enhancers of SMN2 splice variant expression; HEK293 SMN2-luciferase splicing reporter, luminescence, 30-36 h; Potency, µM (doses to about 46.1 µM), usual class: activators; actives 2.8% (n = 210,000); AID 1458; also: nearly all actives have a fitted effect of over 55% in size
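HEK293 cells carry an SMN2 minigene-luciferase reporter in which exon 7 inclusion puts luciferase in frame. Cells were seeded at 2000 cells/well, attached for 10-12 hours, then exposed to compounds for 30-36 hours at 37C before ONE-Glo luminescence.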
Rab9 prom act – activators of Rab9 promoter; AID 485297; Potency, µM (titrated, usually from 9.22 µM), actives largely listed as activators; Huh7 Rab9 promoter-luciferase reporter, luminescence, 24 h; actives 2.8% (n = 320,000); also: nearly all actives have a fitted effect of over 60% in size
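Luminescence from Amplite-detected luciferase (10 minutes, ambient) reports Rab9 promoter activation. Before that, stable Rab9-luciferase Huh7 cells (1500/well, reduced-serum OP-MEM I plus 10% FBS) were exposed to compound for 24 hours at 37C.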
ELG1 genotoxic – inducers of genotoxicity in HEK293T ELG1-luciferase cells. HEK293T ELG1-luciferase reporter, luminescence, 16 h. Potency, µM (titrated, usually from 46 µM), most hits filed as activators. actives 1.3% (n = 330,000). AID 504466; also: nearly all actives have a fitted effect of over 60% in size
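Genotoxic stress is detected as increased luminescence from luciferase-tagged ELG1 in HEK293T cells, measured with ONE-Glo after a 16 hr treatment at 37 °C.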
FLuc modulator – inhibits or activates purified firefly luciferase, miR-21 counter-screen; P08659; purified FLuc, Km substrates, luminescence inhibition; Potency, µM (doses to about 57.5 µM), most hits filed as inhibitors; actives 6.9% (n = 360,000); AID 588342; also: nearly all actives have a fitted effect of over 55% in size
Target sequence (P08659 whole entry, looked up): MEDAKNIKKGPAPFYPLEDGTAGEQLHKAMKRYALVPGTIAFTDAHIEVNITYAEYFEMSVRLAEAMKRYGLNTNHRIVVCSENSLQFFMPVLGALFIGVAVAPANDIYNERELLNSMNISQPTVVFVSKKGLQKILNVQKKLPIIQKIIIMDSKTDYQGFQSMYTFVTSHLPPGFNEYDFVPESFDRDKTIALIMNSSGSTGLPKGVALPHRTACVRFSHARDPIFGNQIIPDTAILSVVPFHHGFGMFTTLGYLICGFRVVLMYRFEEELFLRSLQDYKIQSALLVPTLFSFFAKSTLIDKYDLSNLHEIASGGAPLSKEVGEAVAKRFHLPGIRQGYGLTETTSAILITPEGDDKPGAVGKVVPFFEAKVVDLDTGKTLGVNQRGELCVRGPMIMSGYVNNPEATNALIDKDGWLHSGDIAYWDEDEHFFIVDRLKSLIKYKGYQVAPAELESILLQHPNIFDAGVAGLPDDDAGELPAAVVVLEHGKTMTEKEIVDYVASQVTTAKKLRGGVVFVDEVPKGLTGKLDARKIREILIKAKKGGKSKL
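Purified P. pyralis luciferase (10nM final) with 10uM D-luciferin and 10uM ATP (Km levels) in 50mM Tris acetate pH 7.5, 10mM Mg acetate, 0.01% Tween-20, 0.05% BSA; qHTS 6-point titration, ~60 µM downward; luminescence read.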
NPC1 promoter act – activates the NPC1 promoter | Potency, µM (highest dose often 9.22 µM), most hits filed as activators | actives 2.4% (n = 320,000) | AID 485313 | Huh7 NPC1 promoter luciferase reporter, 24 h; also: nearly all actives have a fitted effect of over 60% in size
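Huh7 reporter cells (NPC1 promoter driving luciferase) are dosed with compound for 24 h at 37 °C, 5% CO2; luciferase detection reagent is then added and luminescence measured after 10 min at ambient temperature.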
Numbers stand for hits; 0 = inactive; ? = inconclusive; - = no result shown; [ ] = remark or other dose. Shown are actives, neighbours in structure and some others; about 7.4% of the full set was active somewhere. Calls follow the shape of the dose curve; as a rule, active = well fitted curve in the direction sought with a large enough effect; inconclusive = small, poorly fitted or top-dose-only effect, or another doubt; inactive = no such curve, though single readings can be large; an effect the other way counts as inactive or inconclusive.

SMILES	SMN2 splice up	Rab9 prom act	ELG1 genotoxic	FLuc modulator	NPC1 promoter act
Cc1[nH]n(C(N)=S)c(=O)c1N=Nc1cccc([N+](=O)[O-])c1C	-	2.5µM	?	8.5µM	?
COc1ccc(CCC(=O)Nc2cnc3ccccc3c2)cc1	-	0	0	?	0
CCOC(=O)CC(=O)Nc1nc2ccccc2s1	0	0	?	0	0
COc1cccc(NC(=S)Nc2cc(C)cc(C)n2)c1	-	0	0	2.1µM	0
CC[n+]1c(/C=C/c2ccc(N(C)C)cc2)ccc2ccccc21	0	0	0	?	0
CCSc1ccc(-c2ccc(C)cc2)nn1	10µM	0.71µM	?	2.4µM	1µM
O=C1c2ccccc2NC(c2ccccc2)N1/N=C/c1ccccc1 (stereo not given)	25.1µM	2.51µM	0	?	2.51µM
O=C(N/N=C/c1ccc(OC(F)F)cc1)c1ccc(CSc2nc3ccccc3[nH]2)cc1	0[1.84 µM]	0	0	16.9µM	0
COc1cccc(Nc2nc(-c3ccc4c(c3)OCCO4)cs2)c1	14.1µM	3.16µM	?	3.38µM	?
COc1ccc(N=Cc2c(O)c3ccccc3n2C(C)=O)cc1	-	?	0	1.1µM	?
O=C(N/N=C/c1ccc(O)c(O)c1)NC12CC3CC(CC(C3)C1)C2	-	0[1.84 µM]	0	0	0
Cc1occc1C(=O)Nc1cccc(C(=O)O)c1	?	2.8µM	?	9.5µM	2.2µM
COc1cccc(/C=N/NC(=O)c2ccc3nc[nH]c3c2)c1O	-	0	0	19µM	0
CCC(C)C(=O)Nc1nnc(-c2cccs2)s1 (stereo not given)	0	3.5µM	?	?	?
COc1ccc(-c2[nH]ncc2CN2CCCO2)cc1F	-	0	0	0	0
COc1ccc(S(=O)(=O)c2c(Nc3ccc(F)cc3)sc(C(=O)c3ccc4c(c3)OCO4)c2N)cc1	-	-	-	0	-
COc1ccc(-c2coc3cc(O)c(OC)cc3c2=O)cc1	-	?	?	?	0
CN1CCN(c2ncc3nc(CCc4ccccc4)c(=O)n(Cc4ccc(F)cc4)c3n2)CC1	0	-	-	-	-
COc1ccc2c(c1OC)C(=O)N1N=C(c3ccc(-c4ccccc4)cc3)CC21 (stereo not given)	0	0	0	?	0
Cc1cc(C)cc(NC(=O)c2ccc3oc(=O)c(S(=O)(=O)c4ccc(F)cc4)cc3c2)c1	0	-	-	0	-
CC(C)OCCCNC(=O)c1ccc(CSc2nc3cccnc3n2Cc2ccccc2)cc1	-	-	-	0	-
Cc1occc1C(=O)NNC(=S)Nc1ccccc1C(F)(F)F	?	2.8µM	0	0	?
COc1ccc(-c2nnn(CC(=O)N(Cc3ccco3)C(C(=O)NCC3CCCO3)c3ccco3)n2)cc1 (stereo not given)	0	0	0	0	0
COc1ccc(NC(=O)CSc2n[nH]c(-c3ccncc3)n2)cc1Cl	-	-	0	-	-
Cc1ccc(OCC(=O)N2CCc3ccccc32)cc1	14µM	3.5µM	16µM	2.7µM	2.8µM
SMILES	SMN2 splice up	Rab9 prom act	ELG1 genotoxic	FLuc modulator	NPC1 promoter act
NC(=O)C1CCN(c2nc(-c3ccc([N+](=O)[O-])cc3)cs2)CC1	-	-	-	0	-
COc1ccccc1C(=O)N1CCCCC1CCN1CCOCC1 (stereo not given)	0	-	-	0	-
Cn1cnnc1SCC(=O)Nc1ccc2nc(SCc3cccc4ccccc34)sc2c1	0	0	0	0	0
CC(OC(=O)/C=C/c1ccccc1)C(=O)Nc1ccc2c(c1)OCCO2 (stereo not given)	-	0	0	0	0
Cc1ccc(CNC(=O)C2CCC(CNS(=O)(=O)c3ccc4c(c3)CCCC(=O)N4)CC2)cc1 (stereo not given)	-	-	-	0	-
COC(=O)c1ccc(CNC(=O)c2ccc3c(c2)OCCO3)cc1	-	0	0	?	0
Cc1cc2c(cc3c(SCc4ccc(Cl)cc4)nncn32)o1	-	-	-	0	-
CCOC(=O)c1cnc2cc(-c3ccc(Cl)cc3)nn2c1N	?	1.3µM	?	?	1.1µM
CC(=O)Nc1ccc(-c2csc(N/N=C\c3ccncc3)n2)cc1	-	0	0	7.6µM	0
Cc1ccc(-n2ncc(C#N)c2N)cc1	-	0	0	0	0
CCOc1ccc2nc(N3CCCC(C(=O)Nc4ccc(Br)c(C)c4)C3)sc2c1 (stereo not given)	0	-	-	6µM	-
CCS(=O)(=O)c1ccc(O)c(NC(=O)COc2ccccc2)c1	0	0	0	0	0
O=C(c1ccc(Cl)c(Cl)c1)c1cnc(Nc2ccccc2)s1	0	0	0	0	0

Screening data (PubChem)
